# Where a name gives a salt, the structure may show the parent alone.
# How the values were obtained:
# Experiment in all cases: Euclidean distance of Cell Painting phenotypic profile (signed KS, 77 features) to DMSO centroid (dimensionless distance); 5 or 10 uM (library dependent); higher = stronger phenotypic change vs DMSO (phenoactivity)
# Settings in all cases: 48 h
# 786-O = tested on: 786-O
# In short: (§1)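 Library compounds were applied at 10 or 5 uM, depending on the library, with 0.1% DMSO final, for 48 h to five cancer lines and a healthy fibroblast line. After staining, cells were imaged confocally at 20X across 9 fields per well, and Harmony extracted 77 features, each scored as a signed Kolmogorov-Smirnov statistic against vehicle wells on the same plate. Phenoactivity is the Euclidean distance between each profile and the median vehicle profile, with profiles first plate-position corrected, correlation-weighted and averaged over replicates at the top dose.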
# A549 = tested on: A549
# In short: as §1
# DU145 = tested on: DU145
# In short: as §1
# FB = tested on: FB
# In short: as §1
# HEPG2 = tested on: HEPG2
# In short: as §1
# OVCAR4 = tested on: OVCAR4
# In short: as §1
Compound,Euclidean distance (786-O),Euclidean distance (A549),Euclidean distance (DU145),Euclidean distance (FB),Euclidean distance (HEPG2),Euclidean distance (OVCAR4)
Cc1cc(N2CCN([C@@H]3CN[C@H](C(=O)N4CCSC4)C3)CC2)n(-c2ccccc2)n1 [Teneligliptin hydrobromide],1.1,1.09,2.06,1.2,1.21,1.33
COC(=O)C1=CO[C@@H](O[C@@H]2O[C@H](CO)[C@@H](O)[C@H](O)[C@H]2O)[C@@H]2[C@@H](C)[C@@H](O)C[C@H]12 [Loganin],0.879,0.804,1.02,0.781,0.691,0.971
Cc1ccsc1/C=C/C1=NCCCN1C [Morantel tartrate],0.593,0.834,0.571,1.19,0.557,1.21
Nc1ccc(S(=O)(=O)Nc2ncccn2)cc1 [Sulfadiazine],1.39,0.735,1.5,1.03,2.25,1.43
Cc1ccccc1-c1cc(N2CCN(C)CC2)ncc1N(C)C(=O)C(C)(C)c1cc(C(F)(F)F)cc(C(F)(F)F)c1 [Netupitant],1.35,0.761,0.595,0.999,1.23,1.4
CCOC(=O)[C@H](CCc1ccccc1)N[C@H]1CS[C@H](c2cccs2)CN(CC(=O)O)C1=O [Temocapril HCl],0.717,0.454,0.716,0.895,0.434,0.878
CCc1cccc2c3c([nH]c12)C(CC)(CC(=O)O)OCC3 (centres undefined) [Etodolac],0.711,0.964,1.01,1.18,0.56,1.35
O=C1CN(/N=C/c2ccc([N+](=O)[O-])o2)C(=O)N1 [Nitrofurantoin],1.11,0.86,1.02,0.744,0.699,0.831
CCOCCn1c(C2CCN(CCc3ccc(C(C)(C)C(=O)O)cc3)CC2)nc2ccccc21 [Bilastine],1.25,1.12,1.37,0.933,0.505,0.894
Cc1cc2ncc(C(=O)NCC(C)(C)NCC(=O)N3CCC[C@H]3C#N)cn2n1 [Anagliptin],1.08,1.14,1.17,1.29,0.393,1.17
CCCC(=O)O[C@]1(C(=O)CO)CC[C@H]2[C@@H]3CCC4=CC(=O)CC[C@]4(C)[C@H]3[C@@H](O)C[C@@]21C [Hydrocortisone butyrate],1.21,2.18,1.87,1.7,1.87,2.45
C[C@H](O)[C@H](O)[C@H]1CNc2[nH]c(N)nc(=O)c2N1 [Sapropterin Dihydrochloride],0.821,0.501,0.871,0.819,0.542,0.643
CCCCCOc1ccccc1/C(=C\SC)n1ccnc1 [Neticonazole Hydrochloride],1.28,1.44,0.848,0.825,1.31,1.05
CC1=C(/C=C/C(C)=C/C=C/C(C)=C/CO)C(C)(C)CCC1 [Vitamin A],0.784,1.06,0.821,1.61,0.745,1.33
COc1cc(C)c(/C=C/C(C)=C/C=C/C(C)=C/C(=O)O)c(C)c1C [Acitretin],1.13,0.972,0.881,2.31,1.39,1.13
Cc1cc(C)c(/C=C2\C(=O)Nc3ccccc32)[nH]1 [Semaxanib (SU5416)],2.05,1.16,1.09,1.08,0.527,0.885
CN(C)CCOC(=O)COc1ccc(Cl)cc1 [Meclofenoxate (Centrophenoxine) HCl],0.714,0.913,1.3,0.93,1.13,1.29
CC(C)(C)C(=O)OCOP(=O)(COCCn1cnc2c(N)ncnc21)OCOC(=O)C(C)(C)C [Adefovir Dipivoxil],2.81,2.71,2.07,2.73,3.97,3.18
C#Cc1cccc(Nc2ncnc3cc(OC)c(OCCCCCCC(=O)NO)cc23)c1,3.46,4.62,2.02,3.43,1.85,1.93
CC1(C)S[C@@H]2[C@H](NC(=O)[C@H](N)c3ccccc3)C(=O)N2[C@H]1C(=O)OCOC(=O)[C@@H]1N2C(=O)C[C@H]2S(=O)(=O)C1(C)C [Sultamicillin],1.46,0.999,0.805,1.26,0.611,1.28
CNCCC(Oc1ccc(C(F)(F)F)cc1)c1ccccc1 (centres undefined) [Fluoxetine HCl],0.84,1.16,1.21,1.78,1.35,1.71
C[C@]12CC[C@@H]3c4ccc(OS(=O)(=O)O)cc4CC[C@H]3[C@@H]1CCC2=O [Estropipate],0.946,0.41,0.686,0.891,0.623,1.17
CCC[C@H](N[C@H]1CCc2cc(F)cc(F)c2C1)C(=O)Nc1cn(C(C)(C)CNCC(C)(C)C)cn1,1.07,1.25,0.825,0.705,1.07,2.26
CCN(CC)Cc1cc(Nc2ccnc3cc(Cl)ccc23)ccc1O [Amodiaquine dihydrochloride dihydrate],3.19,3.25,1.79,3.65,3.36,2.54

# From the supplement of paper PMC10127200
